Source: PubChem BioAssay (Tox21)
“And” between values parts separate entries of the source, which are not always exact repeats. Identical values can stand only once. Inconclusive results are not listed. Entries that show only a call come without a potency. The source made the active and inactive calls. Calls come from the whole dose curve; as a rule, active = well fitted cell-killing curve with a large enough effect in the repeat runs; inconclusive = weak or mixed curves, or effect the other way; inactive = flat fitted curve, though single readings scatter.

Experiment: cAMP Responsive Elements (CRE) small molecule agonists, cell-based qHTS assay: qHTS cell viability counter screen (AID 2060914); note: nearly all actives have a fitted effect of over 50% in size
Conditions: CRE-bla HEK293T viability, CellTiter-Glo luminescence, 5 h; series mostly up to 92.4 µM
Outline: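 CRE-bla HEK293T cells in 10% dialyzed FBS medium were exposed to compounds for 3 h at 37C after 18 h plating. CellTiter-Glo was then added in the same wells, and luminescence was read after 30 min at room temperature.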
Potency is the fitted concentration of half-maximal effect.

**Q.** Which Potency does the source give for `CC(=O)N[C@@H](CCC(N)=O)C(=O)O` here?
**A.** The Potency was “inactive”.

**Q.** Which Potency does the source give for `CCOC(=O)Nc1ccc2c(c1)N(C(=O)CCN1CCOCC1)c1ccccc1S2` here?
**A.** The Potency was “inactive”.

**Q.** With `CC(C)C(OC(=O)c1ccccc1)C(C)(C)COC(=O)c1ccccc1` (stereo not given) as the compound, how does the Potency read?
**A.** The Potency was “inactive”.

**Q.** With `Nc1ccc(C(=O)N2CC3CC(CN(Cc4ccccc4)C3)C2)cc1` as the compound, how does the Potency read?
**A.** Its Potency is “inactive”.

**Q.** For `O=C1C(c2[nH]c3ccc(S(=O)(=O)O)cc3c2O)=Nc2ccc(S(=O)(=O)O)cc21`, which Potency is on record?
**A.** The Potency was “inactive”.

**Q.** With `CN(C)c1ccc(C(=C2C=CC(=[N+](C)C)C=C2)c2ccc(N(C)C)cc2)cc1` as the compound, how does the Potency read?
**A.** Its Potency is 48.3 µM (active) and 61.1 µM (active) and 29.8 µM (active).

**Q.** With `CC(C)(C)CC(C)(C)c1ccc(OCCO)cc1` as the compound, how does the Potency read?
**A.** Its Potency is “inactive”.

**Q.** Which Potency does the source give for `Cc1onc(-c2ccccc2Cl)c1C(=O)N[C@@H]1C(=O)N2[C@@H]1SC(C)(C)[C@@H]2C(=O)O` here?
**A.** Its Potency is “inactive”.

**Q.** For `Oc1cccc(O)c1`, which Potency is on record?
**A.** The Potency was “inactive”.

**Q.** With `CS(=O)(=O)O` as the compound, how does the Potency read?
**A.** The Potency was “inactive”.

**Q.** Which Potency does the source give for `CN(C)CCOc1ccccc1Cc1ccccc1` here?
**A.** The Potency was “inactive”.

**Q.** Which Potency does the source give for `CC(C)(C)c1csc(-c2cc3cc(OCc4ccccc4CC(=O)O)ccc3o2)n1` here?
**A.** The Potency was “inactive”.

**Q.** With `Cc1nccn1-c1ccc(Sc2cccc(C3(C(N)=O)CCOCC3)c2)cc1` as the compound, how does the Potency read?
**A.** The Potency was “inactive”.

**Q.** With `O=C(O)CNc1ccccc1` as the compound, how does the Potency read?
**A.** The Potency was “inactive”.

**Q.** Which Potency does the source give for `CC(=O)Nc1ccccc1` here?
**A.** The Potency was “inactive”.

**Q.** For `CCCCCCCOC(C)=O`, which Potency is on record?
**A.** Its Potency is “inactive”.

**Q.** With `CCOC(=O)C(=O)CCCCCCl` as the compound, how does the Potency read?
**A.** Its Potency is “inactive”.

**Q.** For `CCCCCNCCCCC`, which Potency is on record?
**A.** Its Potency is “inactive”.

**Q.** For `CC1(C)OC(=O)NC1=O`, which Potency is on record?
**A.** Its Potency is “inactive”.

**Q.** Which Potency does the source give for `Cc1ncc(CSSCc2cnc(C)c(O)c2CO)c(CO)c1O` here?
**A.** The Potency was “inactive”.

**Q.** Which Potency does the source give for `NC(=O)c1ncn([C@@H]2O[C@H](CO)[C@@H](O)[C@H]2O)c1O` here?
**A.** The Potency was “inactive”.

**Q.** Which Potency does the source give for `COc1ccccc1NC(=O)c1cc2ccccc2cc1O` here?
**A.** Its Potency is 30.6 µM (active).

**Q.** For `CCCCOc1ccc(N)cc1`, which Potency is on record?
**A.** The Potency was “inactive”.

**Q.** Which Potency does the source give for `CC/C(=C(\c1ccccc1)c1ccc(OCCN(C)C)cc1)c1ccccc1` here?
**A.** The Potency was “inactive”.

**Q.** Which Potency does the source give for `COCCCCCCCCOCCC[Si](C)(O[Si](C)(C)C)O[Si](C)(C)C` here?
**A.** The Potency was “inactive”.

**Q.** With `Cc1nc2ccc(CN(C)c3ccc(C(=O)N[C@@H](CCC(=O)O)C(=O)O)s3)cc2c(=O)[nH]1` as the compound, how does the Potency read?
**A.** The Potency was “inactive”.

**Q.** Which activity change, negative = cytotoxicity does the source give for `CN(C)CCCN(C)C` here?
**A.** The activity change, negative = cytotoxicity was -2.69% [at 8.39 µM] (inactive).

**Q.** Which Potency does the source give for `CCc1ncc(C)[nH]1` here?
**A.** Its Potency is “inactive”.

**Q.** With `CC1(C)SC(C)(C)SC(C)(C)S1` as the compound, how does the Potency read?
**A.** The Potency was “inactive”.

**Q.** For `COCCCN1CCC(NC(=O)c2cc(Cl)c(N)c3c2OCC3)CC1`, which Potency is on record?
**A.** The Potency was “inactive”.

**Q.** Which Potency does the source give for `CO[C@H]1C=CO[C@@]2(C)Oc3c(C)c(O)c4c(O)c(cc(O)c4c3C2=O)NC(=O)/C(C)=C\C=C/[C@H](C)[C@H](O)[C@@H](C)[C@@H](O)[C@@H](C)[C@H](OC(C)=O)[C@@H]1C` here?
**A.** Its Potency is “inactive”.

**Q.** For `CCCCCCCCCCCCCCCCN`, which Potency is on record?
**A.** Its Potency is “inactive”.

**Q.** With `C[C@H](CCC(=O)O)[C@H]1CC[C@H]2[C@@H]3CC[C@@H]4C[C@H](O)CC[C@]4(C)[C@H]3C[C@H](O)[C@]12C` as the compound, how does the Potency read?
**A.** Its Potency is “inactive”.

**Q.** Which Potency does the source give for `C#CC(C)(O)CC(C)C` (stereo not given) here?
**A.** The Potency was “inactive”.

**Q.** For `CC(=O)OC(C)OC(C)=O`, which Potency is on record?
**A.** The Potency was “inactive”.

**Q.** With `O=C(Nc1ccc(Cl)cc1)Nc1ccc(Cl)c(Cl)c1` as the compound, how does the Potency read?
**A.** The Potency was “inactive”.

**Q.** Which Potency does the source give for `Cc1ccc2c(c1)CCCN2` here?
**A.** Its Potency is “inactive”.

**Q.** With `COc1cc2nc(N3CCN(C(=O)C4CCCO4)CC3)nc(N)c2cc1OC` (stereo not given) as the compound, how does the Potency read?
**A.** Its Potency is “inactive”.

**Q.** For `CC(C)(C)c1cc(/C=C2\SC(=N)NC2=O)cc(C(C)(C)C)c1O`, which Potency is on record?
**A.** The Potency was “inactive”.

**Q.** For `O=S(=O)(O)c1ccc(N=Nc2c(O)ccc3ccccc23)cc1`, which Potency is on record?
**A.** Its Potency is “inactive”.
